In PubChem BioAssay (NCI):
About 79,000 compounds went through this panel and 15% of them were active in at least one assay; those are over-represented in the sample as a whole. No stated cut-off is given here; in the data, active means growth inhibition above about 70%; inactive means the rest.

Key:
[1] = NCI Yeast Anticancer Drug Screen. Data for the rad50 strain (AID 155);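 further: 0% = growth of vehicle-only cultures of the same strain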; settings: S. cerevisiae rad50 strain growth inhibition; at 50.0 µM; active compounds read high
Method in brief: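 DNA repair mutant yeast, compound exposure, growth read-out; inhibition is taken relative to vehicle.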

[2] = NCI Yeast Anticancer Drug Screen. Data for the mec2-1 strain (AID 157); settings: S. cerevisiae mec2-1 strain, at 50.0 µM, active compounds read high
Method in brief: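 Yeast mec2-1 mutant treated with compound. Readout: growth inhibition vs vehicle controls.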

[3] = NCI Yeast Anticancer Drug Screen. Data for the sgs1 mgt1 strain (AID 161);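 further: 0% = growth of cultures given vehicle only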; settings: S. cerevisiae sgs1 mgt1 strain, at 50.0 µM, active compounds read high
Method in brief: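 Mutant yeast exposed to compound; growth scored against vehicle-only wells.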

[4] = NCI Yeast Anticancer Drug Screen. Data for the cln2 rad14 strain (AID 165);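 further: 0% = growth equal to vehicle treated cultures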; settings: S. cerevisiae cln2 rad14 strain, at 50.0 µM, active compounds read high
Method in brief: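 cln2 rad14 yeast strain; compound exposure; growth inhibition read vs vehicle controls.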

[5] = NCI Yeast Anticancer Drug Screen. Data for the bub3 strain (AID 167); settings: S. cerevisiae bub3 mutant strain, at 50.0 µM, active compounds read high
Method in brief: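 In this screen, a yeast mutant lacking normal mitotic checkpoint function is challenged with compound. Relative growth versus vehicle gives the inhibition value.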

[6] = NCI Yeast Anticancer Drug Screen. Data for the mlh1 rad18 strain (AID 175); settings: S. cerevisiae mlh1 rad18 strain growth inhibition; at 50.0 µM; active compounds read high
Method in brief: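 Yeast w/ defined DNA-repair lesions; compound exposure; growth vs vehicle controls → % inhibition.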

Measured: growth inhibition

CC(=O)Nc1cc(N)cc(C(=O)O)c1
inactive: [1] 37% | [2] -0.9% | [3] 9.15% | [4] 9.75% | [5] -33.9% | [6] -7.5%

O=C1c2cc(O)c(O)cc2C(=O)c2cc3c(cc21)OCO3
inactive: [1] -38.2% | [2] -5.55% | [3] 1.4% | [4] -11.6% | [5] -8.3% | [6] -15.9%

CCCCCCCCCCCCCCCCCCCCCC(=O)O
inactive: [1] -16.1% | [2] -21.4% | [3] -21.1% | [4] -28.3% | [5] -2.15% | [6] -18.1%

CCC(C)NC(=O)c1ccc(Cl)cc1Cl (stereo unspecified)
inactive: [1] 15.8% | [2] -18.5% | [3] -12.7% | [4] -68.5% | [5] -28.9% | [6] -22.6%

Cc1cc(C)nc(NS(=O)(=O)c2ccc(Nc3c4ccccc4nc4c(C(=O)Nc5ccc(S(=O)(=O)Nc6cc(C)on6)cc5)cccc34)cc2)n1
inactive: [1] 28.8% | [2] 17.6% | [3] 32.2% | [4] 31.7% | [5] 11.4% | [6] 38.9%

CCCC(=O)Nc1cn(COC)c(C(=O)N2C[C@@H]3C[C@]34C2=CC(=O)c2[nH]cc(C)c24)n1
inactive: [1] 28.2% | [2] 20.4% | [3] 34.4% | [4] 14.2% | [5] 26.2% | [6] 50.8%

CCN(CC)CCN1C(=O)c2c(c(-c3ccccc3)c3ccccc3c2-c2ccccc2)C1=O
inactive: [1] 21.6% | [2] 35.2% | [3] 21.6% | [4] 13.2% | [5] 27.4% | [6] 28%

CCCC(C)C(SC(CC)C(N)=O)C(=O)O (stereo unspecified)
inactive: [1] -3.5% | [2] -5.15% | [3] 5.1% | [4] -12.8% | [5] 10.5% | [6] -9.15%

CC1=NN(C(=O)CC(=O)Nc2ccccc2Cl)C(=O)C1N=Nc1ccc(C(=O)O)cc1 (stereo unspecified)
inactive: [1] -3.35% | [2] -6.85% | [3] 6.75% | [4] -9.75% | [5] -5.6% | [6] 17.8%

S=C(S)NCNC(=S)S.[Zn+2]
inactive: [1] 1.65% | [2] 12.2% | [3] 26.1% | [4] -64.2% | [5] 28.2% | [6] 29.4%

O=C1C2=Cc3ccccc3CCN2c2ccc([N+](=O)[O-])cc21
inactive: [1] -28.9% | [2] 5.35% | [3] -39.4% | [4] -7% | [5] 1.7% | [6] -24.2%

C/C(=N\NC(=S)Nc1ccc(S(=O)(=O)O)cc1)c1ccccn1
inactive: [1] 21.3% | [2] 18.4% | [3] 34.5% | [4] 19.1% | [5] 33.2% | [6] 50.5%

N=c1ncn(Cc2ccccc2)c2nc[nH]c12
inactive: [1] -2.4% | [2] 2% | [3] 1.3% | [4] -3.6% | [5] 10% | [6] -4%

CO/N=C(\C([O-])=N\[n+]1cnn(CC(=O)OC(C)(C)C)c1)c1csc(NC(c2ccccc2)(c2ccccc2)c2ccccc2)n1
inactive: [1] 39.5% | [2] 0.75% | [3] 11.1% | [4] 8.3% | [5] 15.3% | [6] -10.1%

COc1ccc2c(c1)CCCN2C(N)=Nc1ccc([N+](=O)[O-])cc1
inactive: [1] -4.2% | [2] -4.4% | [3] -1.45% | [4] -55.8% | [5] -1.95% | [6] -7.7%

CC1CC(C)OC(C)(c2ccccc2)O1 (stereo unspecified)
inactive: [1] 21.4% | [2] -6% | [3] -0.9% | [4] -33.1% | [5] -18.5% | [6] 8.6%

O=C1c2ccccc2C(=O)N1CCS(=O)(=O)CCS(=O)(=O)CCN1C(=O)c2ccccc2C1=O
inactive: [1] -0.1% | [2] 4.95% | [3] -14.9% | [4] -37.5% | [5] -0.95% | [6] 4.5%

NNC(=O)CCCO
inactive: [1] -33.9% | [2] -24% | [3] -7.5% | [4] -8% | [5] 0.4% | [6] 8.25%

Cc1cccc(-n2c(-c3ccccc3)cs/c2=N\N=C2/CSC(=O)N2Cc2ccccc2)c1
inactive: [1] -2.95% | [2] -21.9% | [3] 22.8% | [4] -41.8% | [5] 2.45% | [6] -27.8%

COC(=O)c1nc(NN)[nH]c(=O)c1C
inactive: [1] -2.1% | [2] -21.1% | [3] -27.6% | [4] 3.35% | [5] -26.6% | [6] -15.1%

Cc1ccc2c(N(C)C)cc(N(C)C)nc2c1C
inactive: [1] -0.15% | [2] 4.4% | [3] -9.2% | [4] -48% | [5] -1.1% | [6] 15.5%

Cc1cc(=O)[nH]cn1
inactive: [1] 0.25% | [2] 6.2% | [3] -7.2% | [4] 7.45% | [5] 19.8% | [6] -4.9%

Clc1ccc(-c2ncc(-c3ccccc3)o2)c(Cl)c1
inactive: [1] 9.35% | [2] -3.4% | [3] 5.65% | [4] -39.9% | [5] 9.2% | [6] 23.2%

Cc1cnc(SC(C)(C)C)c(C)c1
inactive: [1] -0.2% | [2] -20.2% | [3] -8.55% | [4] -68.6% | [5] 12.9% | [6] -10.5%

COc1ccc2ccccc2c1Cc1c(O)ccc2ccccc12
inactive: [1] 15.7% | [2] -4.55% | [3] 0.75% | [4] -40% | [5] -3.1% | [6] 8%

CC(C)CCc1ccccc1O
inactive: [1] -14.7% | [2] -21.1% | [3] -28.6% | [4] -19.9% | [5] 0.1% | [6] -14.5%

Cc1ccc(N)c(C(O)(C(F)(F)F)C(F)(F)F)c1
inactive: [1] -5.7% | [2] 1.5% | [3] 12.5% | [4] 15.6% | [5] 16.6% | [6] 16.6%

S=C1CSc2c(ccc3ccccc23)N1
inactive: [1] -30.8% | [2] -14.8% | [3] 19.2% | [4] 4.95% | [5] 19.9% | [6] -9.4%

Cc1cc2c(C)nn(Cc3ccccc3Cl)c2c(C#N)c1C
inactive: [1] 32.5% | [2] -1.6% | [3] 43% | [4] 23.9% | [5] 26.9% | [6] 44.4%

Cc1ccc2c(c1)P(=O)(O)c1cc(C)ccc1O2
inactive: [1] -45.4% | [2] -13.2% | [3] 23.6% | [4] 3.2% | [5] -9.6% | [6] -8.55%

N#CC1CCN(Cc2ccccc2)C(C#N)C1 (stereo unspecified)
inactive: [1] -9.05% | [2] -2.65% | [3] -16.8% | [4] -4.8% | [5] -14.2% | [6] 3.25%

O=c1[nH]c(=O)n(C2OC(CO)C(O)C2O)cc1NN=NCc1ccccc1 (stereo unspecified)
inactive: [1] -10.1% | [2] -13.7% | [3] -11.2% | [4] 4.9% | [5] -4.5% | [6] -10.9%

NC(CC(F)(F)F)C(=O)O (stereo unspecified)
inactive: [1] 22.9% | [2] 4.2% | [3] 16.7% | [4] 31.3% | [5] -2.65% | [6] 11.9%

COCCCn1c(-c2ccc(Cl)cc2)nn2c(=O)c3ccccc3nc2c1=O
inactive: [1] 20% | [2] -1.75% | [3] 17.2% | [4] 10.2% | [5] 13.4% | [6] 7.45%

CN(C1c2ccccc2Oc2ccccc21)S(=O)(=O)c1ccc([N+](=O)[O-])cc1
inactive: [1] 9.9% | [2] -2.7% | [3] 6% | [4] 21.8% | [5] 3.35% | [6] 40.1%

O=C(NC1C2CC3CC(C2)CC1C3)c1ccncn1 (stereo unspecified)
inactive: [1] 25.1% | [2] 4.75% | [3] 17.8% | [4] 38% | [5] 13.2% | [6] 26.2%

CC1CC(C)SC(C)S1 (stereo unspecified)
inactive: [1] -30.6% | [2] -7.95% | [3] -10.1% | [4] -87.4% | [5] -2.7% | [6] -14.8%

CCCC(=O)OCc1ccc(Cl)cc1Cl
inactive: [1] 31.6% | [2] 13.3% | [3] 14.8% | [4] 7.75% | [5] 0% | [6] 13.9%

C=CC(O)C(O)C=C (stereo unspecified)
inactive: [1] 15.1% | [2] -9% | [3] 20.4% | [4] 8.25% | [5] 12.9% | [6] 17.2%

CN(C)c1ccc(C(=O)c2ccc([N+](=O)[O-])cc2)cc1
inactive: [1] -1.6% | [2] -10% | [3] 0.5% | [4] 6.3% | [5] -4.95% | [6] -8.25%

CC(=O)Nc1ccc(SC#N)c2c(NC(C)=O)cccc12
inactive: [1] 44.6% | [2] 27.5% | [3] 56.5% | [4] 27.6% | [5] 30.4% | [6] 47.7%
